# Screening data deposited in PubChem BioAssay by several laboratories.
# SENP7 block: SENP7 protease inhibition; AID 434973; hit rate 1.5% among 330,000; recombinant SENP7, Z-RLRGG-aminoluciferin luminescence, 40 min; inhibition, % at 5 µM; Q9BQF6;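 active means inhibition above about 50% at the single test dose, limit read from the data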
# Target sequence (Q9BQF6 706-1050 limits assumed): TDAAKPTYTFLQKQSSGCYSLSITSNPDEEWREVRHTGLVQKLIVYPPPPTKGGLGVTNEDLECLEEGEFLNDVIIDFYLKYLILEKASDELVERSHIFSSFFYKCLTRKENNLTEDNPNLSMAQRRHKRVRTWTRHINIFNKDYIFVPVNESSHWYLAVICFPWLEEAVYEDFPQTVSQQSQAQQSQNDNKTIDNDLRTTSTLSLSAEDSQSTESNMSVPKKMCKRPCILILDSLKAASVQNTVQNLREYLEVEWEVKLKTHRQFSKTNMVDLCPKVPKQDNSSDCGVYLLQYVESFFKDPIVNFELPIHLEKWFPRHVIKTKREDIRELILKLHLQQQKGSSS
# SENP8 block-1: inhibitors of human SENP8 protease. Q96LD8. recombinant SENP8, Nedd8 substrate fluorescence. inhibition, % at 20 µM. hit rate 0.64% among 360,000. AID 602440; in the data active means inhibition mostly above about 40%, no sharp cut-off; inactive means mostly below about 27%
# Target sequence (Q96LD8 whole entry, looked up): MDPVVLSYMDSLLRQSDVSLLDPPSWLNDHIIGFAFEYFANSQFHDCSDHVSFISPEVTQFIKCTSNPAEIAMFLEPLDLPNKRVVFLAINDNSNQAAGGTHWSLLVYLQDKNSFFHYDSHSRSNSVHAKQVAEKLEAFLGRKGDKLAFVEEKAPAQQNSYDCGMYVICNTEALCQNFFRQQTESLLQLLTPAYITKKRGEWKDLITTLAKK
# SENP8 block-2: blocks the human protease SENP8; Q96LD8; purified SENP8, Z-RLRGG-aminoluciferin cleavage, luminescence; inhibition, % at 10 µM; hit rate 1.2% among 330,000; AID 2540; in the data active means inhibition above about 50%
# HSP90 inh: HSP90 refolding inhibition in rabbit reticulocyte lysate; luciferase refolding luminescence, 3 h; inhibition, % at 5.6 µM; hit rate 0.91% among 290,000;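 active means inhibition above the screen-wide mean plus 3 SD, computed separately per campaign, cut at about 16% in these data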;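 further: inhibitors lower the luminescence because luciferase stays unfolded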
# SENP6 block: inhibitors of human SENP6 protease; inhibition, % at 10 µM; hit rate 1.8% among 330,000; Q9GZR1; Recombinant SENP6 catalytic domain, aminoluciferin luminescence; AID 2599;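 active means inhibition above about 50% at the single tested dose, limit read from the data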
# SENP8 confirm: human SENP8 inhibition, confirmed; AID 488912; shares compounds with SENP7 block; hit rate 40% among 6,200; Recombinant SENP8, Z-RLRGG-aminoluciferin luminescence, 60 min; inhibition, % at 12.5 µM;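 active means mean inhibition across replicates above about 50%, limit read from the data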
# SENP6 confirm: human SENP6 inhibition, confirmed. inhibition, % at 12.5 µM. shares compounds with SENP7 block. AID 488915. hit rate 58% among 6,200. recombinant SENP6, Z-RLRGG-aminoluciferin luminescence
# SENP7 conf: human SENP7 inhibition, confirmed | shares compounds with SENP7 block | recombinant SENP7, Z-RLRGG-aminoluciferin luminescence, 40 min | inhibition, % at 12.5 µM | hit rate 69% among 6,200
# Casp3 select: inhibits human caspase-3 in SENP selectivity test. AID 488918. purified caspase-3, Z-DEVD-aminoluciferin luminescence, 60 min. hit rate 60% among 6,200. inhibition, % at 12.5 µM. shares compounds with SENP7 block;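 active means mean inhibition above about 50%, limit read from the data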
# SENP luc ctr: luminescence interference (SENP counter-screen); shares compounds with SENP7 block; Pre-incubated SENP8/Z-RLRGG-aminoluciferin, luciferase luminescence interference; inhibition, % at 12.5 µM; hit rate 39% among 6,200; AID 488919;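 active means mean inhibition above about 50% when retested at one dose, limit read from the data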
# Numbers stand for hits; - = inactive; . = no result given. An excerpt weighted towards active compounds, which were near 2.7% of everything screened.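 How the source made its calls, unless noted: active means mean inhibition above about 50% in the one-dose retest (limit read from the data); inactive means the rest.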
SMILES,SENP7 block,SENP8 block-1,SENP8 block-2,HSP90 inh,SENP6 block,SENP8 confirm,SENP6 confirm,SENP7 conf,Casp3 select,SENP luc ctr
Cc1ccc(-c2nc3ccsc3c(=O)o2)cc1,52,-,-,-,55,-,-,67,-,56
Cc1cc2c(OCC(O)CNC3CCCCC3)cccc2[nH]1 (configuration not stated),-,-,-,-,-,.,.,.,.,.
COc1ccc(/C(N)=N/OC(=O)c2ccc3ccccc3c2)cc1OC,.,-,.,.,.,.,.,.,.,.
CCC(C)(C)NC(=S)Nc1ccc(-c2nc3ccc(C)cc3s2)cc1,-,-,-,-,-,.,.,.,.,.
O=C(CSc1ccccn1)c1ccc(F)cc1,-,-,-,-,-,.,.,.,.,.
CCCCc1ccc(NC(=O)Nc2cccnc2)cc1,58,-,51,-,74,63,67,84,-,-
CCCCSc1nnc(CSc2nc3nc(C)cc(C)n3n2)o1,78,-,-,-,-,-,-,-,-,-
COc1cccc2c1OCC/C2=N\NC(=O)C(C)Oc1ccc([N+](=O)[O-])cc1 (configuration not stated),-,-,-,-,-,.,.,.,.,.
Cc1ccnc(NC(=O)c2ccc3c(c2)OCO3)c1,91.8,-,80.1,-,68.9,-,87.0,98.5,95.5,87.0
COC(=O)c1ccc(NC(=O)Nc2ccc(F)cc2F)cc1,88,-,64,-,81,-,-,77,72,-
Cc1cc(=O)[nH]c(N=N/C(=N/Nc2ccc(O)cc2)c2ccccc2)n1,-,-,-,-,61.2,-,-,-,-,-
COc1cccc(-c2nc3ccc(O)cc3c(=O)o2)c1,87,-,74,-,89,-,81,96,80,87
O=c1ccc(S(=O)(=O)N2CCCC2)c[nH]1,-,-,-,.,-,.,.,.,.,.
Cc1cccc(/C(N)=N/OC(=O)CCCc2ccccc2)c1,-,-,-,-,60,-,52,85,68,-
COc1ccc(S(=O)(=O)n2ccc(-c3cnc(-c4ccccc4)s3)n2)cc1,-,-,-,-,-,.,.,.,.,.
Cc1ccc(/C=N/Nc2nc3ccccc3s2)o1,82.6,-,90.1,-,96.7,83.5,84.1,98.7,81.1,-
CC(C)Cc1nnc(NC(=O)CC(=O)Nc2ccccc2C(=O)O)s1,-,-,52.9,-,70.0,-,66.6,88.5,89.3,55.1
CCOC(=O)Cc1ccc2sc(-c3ccccc3)nc2c1,99.1,-,95.1,-,96.7,97.8,99.0,101.6,96.6,92.4
CCCOc1ccc(-c2nnc(-c3ccco3)o2)cc1,87.4,-,78.4,-,-,-,-,59.1,-,-
O=C(c1cc(-c2ccc(Cl)cc2)on1)N1CCCCCC1,-,-,-,-,-,.,.,.,.,.
CC(Oc1ccccc1)C(=O)Nc1nc2c(s1)C(=O)CC(C)(C)C2 (configuration not stated),-,-,-,-,-,.,.,.,.,.
COc1cccc(NC(=O)c2ccccc2-c2nc(-c3ccc(Cl)cc3)no2)c1,-,-,-,-,-,.,.,.,.,.
O=c1nc2n(c3sc4c(c13)CCCC4)C(CBr)CS2 (configuration not stated),-,-,-,-,-,.,.,.,.,.
Cn1c(=O)[nH]c2nc[nH]c2c1=O,-,-,-,.,-,.,.,.,.,.
CC1(C)CC(=O)c2sc(NC(=O)c3cccs3)nc2C1,66.4,-,52.2,-,80.1,62.9,63.6,87.8,86.6,-
SMILES,SENP7 block,SENP8 block-1,SENP8 block-2,HSP90 inh,SENP6 block,SENP8 confirm,SENP6 confirm,SENP7 conf,Casp3 select,SENP luc ctr
O=C(O)c1cccc(NC(=S)NC(=O)c2cccc(OCc3ccccc3)c2)c1,-,-,-,-,56,71,61,76,-,63
O=c1c2ccccc2nnn1CSc1ccccc1F,68,-,61,-,-,78,77,94,84,79
CC(=O)Oc1ccc2nc(/C=C/c3ccccc3)oc(=O)c2c1,72,-,77,-,-,-,-,-,62,52
COC(=O)c1ccc(COn2nnc3ccccc32)cc1,52,-,-,-,56,-,-,76,70,-
COC(=O)c1c(F)c(F)c(N2CCOCC2)c(F)c1F,-,-,-,-,-,.,.,.,.,.
COc1cccc(NC(=O)CC(=O)c2ccc([N+](=O)[O-])cc2)c1,58,-,69,-,71,82,80,93,72,74
COc1ccc2oc(C(=O)Nc3nnc(C)s3)c(C)c2c1,62,-,-,.,-,-,-,-,-,-
Cc1nc(Nc2ccccc2)sc1-c1ccccc1,90,-,82,-,90,94,94,100,71,-
O=C(Nc1ccc(Cl)cc1)/C(=C/c1cccc(O)c1)c1nc2ccccc2s1,-,-,-,-,-,.,.,.,.,.
Cc1occc1C(=O)Nc1ccccc1NC(=O)c1ccoc1C,-,-,-,-,-,.,.,.,.,.
C=CCn1c(Br)nc2c1c(=O)n(C)c(=O)n2C,-,-,-,-,-,.,.,.,.,.
Cc1coc(C)c1C(=O)Nc1ccc2ccccc2c1,-,-,-,-,66,-,-,79,52,60
Cc1ccc(-c2ccc(CCC(=O)O)o2)cc1,-,-,-,-,58,74,70,86,61,76
Cc1oc2ccc(OCc3cccc(Cl)c3)cc2c1C(=O)O,-,-,71,-,75,-,-,-,-,-
O=Cc1ccc(N2Cc3ccccc3C2)cc1,-,-,53.9,-,68.0,-,54.8,81.4,65.5,-
Cc1ccc(NC(=O)CN2CCc3cc4c(cc3C2)OCCCO4)cc1C,-,-,-,-,-,.,.,.,.,.
Clc1ccc(-c2cn3nc4c(nc3n2)CCCC4)cc1,-,-,-,-,55.0,-,61.7,61.5,59.6,-
CCOC(=O)c1sc(NC(=O)Nc2cccc(Cl)c2)cc1C,-,-,-,-,-,.,.,.,.,.
CC(=N\Nc1ccccc1)/C(=N/O)C(=O)Nc1ccccc1,-,-,-,-,-,.,.,.,.,.
O=C(Nc1cccnc1)c1cc(-c2ccc(F)cc2)on1,76,-,56,-,64,-,-,-,-,-
COc1cc(C(C)=O)ccc1Oc1ncccn1,-,-,-,-,-,.,.,.,.,.
O=C(Nc1cccc(Cl)c1)c1cc(-c2ccco2)on1,87,-,78,-,83,-,81,97,77,-
